# Entries with a potency or affinity are not part of this list. Inconclusive results are not listed. Calls of active or inactive are those of the source.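 The calls were made as follows: active = compounds that lower the signal with a fitted half-maximal concentration at most ten times the top valid dose; inconclusive = flat curve with moderate inhibition, or an unreliable fit; inactive = the rest.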
# Target: CAAX prenyl protease 2 (Saccharomyces cerevisiae (strain ATCC 204508 / S288c)) (UniProt Q03530)
# Test: inhibition of Rce1p peptide cleavage – biochemical, plate reader, dry powder retest, dose response (AID 588851)
# Settings: yeast membrane Rce1 fluorogenic peptide cleavage, 60 min; series mostly up to 30 µM
# Chain of CAAX prenyl protease 2 (Saccharomyces cerevisiae (strain ATCC 204508 / S288c)) (Q03530 whole entry, looked up): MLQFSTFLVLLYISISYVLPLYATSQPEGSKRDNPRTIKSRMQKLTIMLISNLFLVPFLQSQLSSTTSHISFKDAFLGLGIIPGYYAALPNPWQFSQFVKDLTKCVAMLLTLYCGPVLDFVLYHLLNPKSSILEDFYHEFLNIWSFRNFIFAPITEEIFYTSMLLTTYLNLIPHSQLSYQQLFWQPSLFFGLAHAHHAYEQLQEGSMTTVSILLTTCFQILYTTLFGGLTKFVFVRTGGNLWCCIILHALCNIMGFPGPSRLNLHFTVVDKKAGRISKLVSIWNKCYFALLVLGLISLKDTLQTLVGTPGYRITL
smiles,measurement,value
O=C(CCNC(=O)N1CC(=O)Nc2ccccc21)NCCc1cccc(F)c1,outcome,inactive

# — PubChem BioAssay AID588851 (Broad Institute, 2011)
